Results filed as inconclusive are left out. Entries that show only a call come without a potency. The source made the active and inactive calls. Calls come from the whole dose curve; as a rule, active = well fitted inhibition curve with a large enough effect; inconclusive = small, poorly fitted or top-dose-only effect; inactive = flat fitted curve, though single readings scatter.
Test: P-glycoprotein substrates identified in KB-8-5-11 adenocarcinoma cell line, qHTS therapeutic library screen (AID 1346987); note: nearly all actives have a fitted effect of over 65% in size
Details: KB-8-5-11 (P-gp overexpressing) viability, CellTiter-Glo, 72 h; series mostly up to 44.5 µM
Summary of the method: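 In this qHTS, P-gp-rich KB-8-5-11 cells received library compounds across a concentration range. Viability was quantified by luminescence after 72 h at 37 degree C.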

Compound	Potency	outcome
COC(=O)C1(O)C(OC(C)=O)CCC2C3(CC(c4ccoc4)OC3=O)C(C)=CCC21C(=O)OC (centres undefined)	inactive	
CC(=O)OCC1=CCC2C(C)(C)CCCC2(C)C12CCC(C)(CC(=O)O)O2 (centres undefined)	inactive	
OC[C@H]1O[C@@H](O[C@H]2[C@H](O)[C@@H](CO)O[C@@H](OCc3ccccc3)[C@@H]2O[C@@H]2OC[C@](O)(CO)[C@H]2O)[C@H](O)[C@@H](O)[C@@H]1O	inactive	
CC(C)C1NC(=O)C(CC2(O)c3ccccc3N3C(=O)C(Cc4ccccc4)NC32)NC1=O (centres undefined)	inactive	
CCCO[C@@H]1O[C@H](CO)[C@@H](O)[C@H](O)[C@H]1O[C@@H]1OC[C@@H](O)[C@H](O)[C@H]1O	inactive	
C=C(C)C1Cc2c(ccc3c2OCC(c2ccc(O)cc2O)C3)O1 (centres undefined)	inactive	
COc1c(C)c(OCC=C(C)C)cc2c1CNC2=O	inactive	
CC1=C(CO)CC(C(C)C2CCC3C4CC=C5CC(OC6OC(COC7OC(CO)C(O)C(O)C7O)C(O)C(O)C6O)CC(O)C5(C)C4CCC23C)OC1=O (centres undefined)	inactive	
C=C1C(OC(C)=O)CCC2(C)CCC(C(C)(C)O)CC12 (centres undefined)	inactive	
CC1(C)CC[C@]2(C(=O)O)CC[C@]3(C)C(=CCC4[C@@]5(C)CC[C@H](O[C@H]6O[C@H](C(=O)O)[C@@H](O)[C@H](O[C@@H]7O[C@H](CO)[C@H](O)[C@H](O)[C@H]7O)[C@H]6O)C(C)(C)C5CC[C@]43C)[C@@H]2C1 (some centres undefined)		inactive [at 9.29 µM]
CC(C)C1(O)C=C2C(=O)CC3C(C)(C(=O)O)CCCC3(C)C2CC1 (centres undefined)	inactive	
CC1(C(=O)O)CCCC2(C)C3CCC4CC3(CCC12)CC4C(=O)O (centres undefined)	inactive	
C/C=C(/C)C(=O)OC1CC(C)(C)CC2C3=CCC4C5(C)CCC(OC6OC(C)C(OC7OC(C(=O)O)C(O)C(OC8OC(CO)C(O)C(O)C8OC8OC(CO)C(O)C(O)C8O)C7O)C(O)C6O)C(C)(C)C5CCC4(C)C3(C)C(OC(=O)/C=C/C=C/C=C/CCC)C(OC(C)=O)C12CO (centres undefined)		inactive [at 9.29 µM]
COc1ccc(NC(=O)c2ccc(-c3ccc(C(N)=O)cc3C)cc2)cc1N1CCN(C)CC1	inactive	
COc1cc(O)c(C(=O)O)c(CCc2ccccc2)c1	inactive	
COC(=O)[C@H](O)[C@H]1C(C)(C)[C@H](OC(C)=O)[C@@]2(O)C(=O)[C@]1(C)C1CC[C@]3(C)C(CC(=O)O[C@H]3c3ccoc3)[C@]13O[C@@H]32 (some centres undefined)	inactive	
CC(C)=CCC[C@](C)(O[C@@H]1O[C@H](CO[C@@H]2O[C@@H](CO)[C@H](O)[C@H]2O[C@@H]2OC[C@@H](O)[C@H](O)[C@H]2O)[C@@H](O)[C@H](O)[C@H]1O)[C@H]1CC[C@]2(C)[C@@H]1[C@H](O)CC1[C@@]3(C)CC[C@H](O[C@@H]4O[C@H](CO)[C@@H](O)[C@H](O)[C@H]4O[C@@H]4O[C@H](CO)[C@@H](O)[C@H](O)[C@H]4O)C(C)(C)C3CC[C@]12C (some centres undefined)		inactive [at 9.29 µM]
CCC(C)C(=O)OC[C@H]1O[C@H](O[C@H]2O[C@H](CO)[C@@H](O)[C@H](O)[C@H]2O)[C@H](O)[C@@H](O)[C@@H]1O (some centres undefined)	inactive	
COC(=O)C1=CO[C@@H](O[C@@H]2O[C@H](CO)[C@@H](O)[C@H](O)[C@H]2O)[C@@H]2C(C)CC(=O)[C@]12O (some centres undefined)	inactive	
COc1cn(-c2ccc(-n3cccn3)cc2F)nc(-c2ccnn2-c2ccccc2)c1=O	inactive	
Cc1nc(-c2cccnc2)sc1C(=O)Nc1ccccc1-c1cn2c(CN3CCOCC3)csc2n1	inactive	
CCOC(=O)COc1ccc2c(c1)C[C@@H](NC[C@H](O)c1cccc(Cl)c1)CC2	inactive	
CCC(CC)CC1(C(=O)Nc2ccccc2SC(=O)C(C)C)CCCCC1	inactive	
O=[N+]([O-])c1cc(Cl)ccc1S(=O)(=O)N1CCN(Cc2ccccc2)CC1	inactive	
COc1ccc(/C=C/C(=O)N2CCCC2)cc1	inactive	
C/C=C/C=C/C=C/C(=O)OC1C=C2C(O)OC(=O)[C@]2(O)[C@@]2(C)CCCC(C)(C)[C@H]12 (some centres undefined)	inactive	
C[C@@H]1C[C@@H](O)[C@@]2(CO)C(CO)=CCC[C@@H]2[C@@]12C[C@@H](c1ccoc1)OC2=O	inactive	
Cc1nc2ccccc2c(-c2ccc3c4c(ccnc24)CCO3)c1[C@H](OC(C)(C)C)C(=O)O	inactive	
C[C@H]1[C@H](C)CC[C@]2(C(=O)O)CC[C@]3(C)C(=CCC4[C@@]5(C)C[C@@H](O)[C@H](O)C(C)(C)C5CC[C@]43C)[C@H]12 (some centres undefined)	inactive	
